Data published in PubChem BioAssay (EPA / NIEHS).
Active and inactive are the calls of the source. The calls were made as follows: active = hit-call score of the fitted dose curve at least 0.9, where 1 is the maximum; inactive = score below 0.9.

Experiments:
Conditions in all cases: mRNA level, 48 h; actives raise or lower the signal
[1] = read-out: Tumor necrosis factor receptor superfamily member 6 (Homo sapiens) (UniProt P25445); assay: LTEA_HepaRG_FAS: Life Technologies and Expression Analysis (LTEA) Assay for Fas cell surface death receptor (FAS) using HepaRG (AID 2283447)
Method in brief: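 Differentiated human HepaRG cells, pre-cultured 48 h, were exposed in duplicate for 48 h to 8-point half-log concentrations (top 100 uM, 0.5% DMSO) in serum-free induction medium; FAS mRNA measured by qRT-PCR, normalized to ACTB/GAPDH/POLR2A, bidirectional fit versus DMSO.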

[2] = read-out: Fatty acid synthase (Homo sapiens) (UniProt P49327); assay: LTEA_HepaRG_FASN: Life Technologies and Expression Analysis (LTEA) Assay for Fatty Acid Synthase (FASN) using HepaRG (AID 2283448)
Method in brief: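 HepaRG, 48 h exposure, 8-pt half-log series top 100 uM, 0.5% DMSO vehicle, duplicates. Readout: FASN transcript by Fluidigm qRT-PCR; housekeeping-normalized; bidirectional curve fit vs DMSO baseline.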

[3] = read-out: Cyclin Dependent Kinase Inhibitor 1A (CDKN1A), CDKN1A (gene 1026); assay: LTEA_HepaRG_CDKN1A: Life Technologies and Expression Analysis (LTEA) Assay for Cyclin Dependent Kinase Inhibitor 1A (CDKN1A) using HepaRG (AID 2283450)
Method in brief: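 Read-out is CDKN1A mRNA by TaqMan qRT-PCR, normalized to three housekeeping genes and fitted in both directions against the DMSO baseline. Human HepaRG cells were treated 48 h with test chemicals up to 100 uM in half-log steps, 0.5% DMSO.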

[4] = read-out: Cyclin D1 (CCND1), CCND1 (gene 595); assay: LTEA_HepaRG_CCND1: Life Technologies and Expression Analysis (LTEA) Assay for Cyclin D1 (CCND1) using HepaRG (AID 2283451);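 as to AC50: TaqMan qRT-PCR transcript level normalised to ACTB GAPDH and POLR2A housekeeping genes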
Method in brief: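 HepaRG plated 48 h, medium switched to serum-free induction medium, chemicals added in duplicate (top 100 uM, half-log steps, 0.5% DMSO) for 48 h, cells lysed, RNA measured by TaqMan qRT-PCR.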

[5] = read-out: catalase (CAT), CAT (gene 847); assay: LTEA_HepaRG_CAT: Life Technologies and Expression Analysis (LTEA) Assay for catalase (CAT) using HepaRG (AID 2283452)
Method in brief: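 Differentiated HepaRG cells in serum-free induction medium were dosed 48 h in duplicate, eight half-log concentrations from 100 uM in 0.5% DMSO. Transcript measured by TaqMan qRT-PCR, normalised to ACTB/GAPDH/POLR2A, fitted bidirectionally against DMSO.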

[6] = read-out: flavin-containing dimethylaniline monooxygenases 3 (FMO3), FMO3 (gene 2328); assay: LTEA_HepaRG_FMO3: Life Technologies and Expression Analysis (LTEA) Assay for flavin-containing dimethylaniline monooxygenases 3 (FMO3) using HepaRG (AID 2283453)
Method in brief: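 Eight-point concentration-response in serum-free HepaRG cultures (top 100 uM, 0.5% DMSO, 48 h). Read-out: FMO3 mRNA level normalized to three endogenous control genes, fitted bidirectionally versus vehicle.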

[7] = read-out: Cytochrome P450 (CYP1A1), CYP1A1 (gene 1543); assay: LTEA_HepaRG_CYP1A1: Life Technologies and Expression Analysis (LTEA) Assay for Cytochrome P450 (CYP1A1) using HepaRG (AID 2283454)
Method in brief: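 HepaRG, 48 h post-plating switched to serum-free induction medium; 8-pt conc-response (top 100 uM, half-log, 0.5% DMSO), duplicates, 48 h. Lysis in RLT, TaqMan qRT-PCR for CYP1A1; gain or loss vs DMSO.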

[8] = read-out: CFLAR gene, CFLAR (gene 8837); assay: LTEA_HepaRG_CFLAR: Life Technologies and Expression Analysis (LTEA) Assay for CFLAR gene using HepaRG (AID 2283455)
Method in brief: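 Gain- or loss-of-signal changes in CFLAR transcript were fitted bidirectionally relative to 0.5% DMSO. Cells (HepaRG, duplicate wells) were dosed for 48 h across eight half-log concentrations topping at 100 uM; quantitation by TaqMan qRT-PCR.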

[9] = read-out: Forkhead box O1 (FOXO1), FOXO1 (gene 2308); assay: LTEA_HepaRG_FOXO1: Life Technologies and Expression Analysis (LTEA) Assay for Forkhead box O1 (FOXO1) using HepaRG (AID 2283456)
Method in brief: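 Using one lot of HepaRG hepatic cells kept in 0.5% DMSO, the team applied test chemicals in duplicate, half-log dilutions from 100 uM, for 48 h. Expression, normalised to ACTB/GAPDH/POLR2A, was compared with vehicle in either direction.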

[10] = read-out: growth arrest and DNA damage 45 (GADD45A), GADD45A (gene 1647); assay: LTEA_HepaRG_GADD45A: Life Technologies and Expression Analysis (LTEA) Assay for growth arrest and DNA damage 45 (GADD45A) using HepaRG (AID 2283458)
Method in brief: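 HepaRG, 48 h exposure, 8 conc. (top 100 uM, half-log steps), 0.5% DMSO vehicle, duplicates. Read-out: qRT-PCR mRNA level, housekeeping-normalized (ACTB/GAPDH/POLR2A). Curves fit bidirectionally vs DMSO baseline.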

[11] = read-out: Forkhead box O3 (FOXO3), FOXO3 (gene 2309); assay: LTEA_HepaRG_FOXO3: Life Technologies and Expression Analysis (LTEA) Assay for Forkhead box O3 (FOXO3) using HepaRG (AID 2283459)
Method in brief: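 Gene-expression endpoint: FOXO3 transcript level by qRT-PCR in HepaRG cultures treated 48 h with chemicals up to 100 uM (half-log, 0.5% DMSO vehicle).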

[12] = read-out: ABC Transporter (ABCB1), ABCB1 (gene 5243); assay: LTEA_HepaRG_ABCB1: Life Technologies and Expression Analysis (LTEA) Assay for ABC Transporter (ABCB1) using HepaRG (AID 2283460)
Method in brief: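 Human liver HepaRG line treated 48 h with up to 100 uM compound (eight half-log points, 0.5% DMSO); ABCB1 mRNA change fitted bidirectionally against DMSO controls.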

[13] = read-out: ABC Transporter (ABCC3), ABCC3 (gene 8714); assay: LTEA_HepaRG_ABCC3: Life Technologies and Expression Analysis (LTEA) Assay for ABC Transporter (ABCC3) using HepaRG (AID 2283462)
Method in brief: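 Human HepaRG, 48 h dosing, 8-pt half-log series from 100 uM, 0.5% DMSO vehicle, duplicates. ABCC3 mRNA by TaqMan qRT-PCR, housekeeping-normalized; bidirectional curve fit vs DMSO.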

[14] = read-out: ABC Transporter (ABCB11), ABCB11 (gene 8647); assay: LTEA_HepaRG_ABCB11: Life Technologies and Expression Analysis (LTEA) Assay for ABC Transporter (ABCB11) using HepaRG (AID 2283463)
Method in brief: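 Using HepaRG cultures held in 0.5% DMSO, chemicals were tested at half-log dilutions from 100 uM for 48 h. Induction or suppression of ABCB11 mRNA, normalized to ACTB, GAPDH and POLR2A, was fitted bidirectionally against vehicle.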

[15] = read-out: ABC Transporter (ABCC2), ABCC2 (gene 1244); assay: LTEA_HepaRG_ABCC2: Life Technologies and Expression Analysis (LTEA) Assay for ABC Transporter (ABCC2) using HepaRG (AID 2283464)
Method in brief: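 HepaRG, 48 h post-plating; serum-free induction medium; cpd 8-pt, 100 uM top, half-log, 0.5% DMSO, duplicate, 48 h. Readout: ABCC2 mRNA by qRT-PCR, norm. ACTB/GAPDH/POLR2A. Bidirectional fit vs DMSO baseline.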

[16] = read-out: Broad substrate specificity ATP-binding cassette transporter ABCG2 (Homo sapiens) (UniProt Q9UNQ0); assay: LTEA_HepaRG_ABCG2: Life Technologies and Expression Analysis (LTEA) Assay for ABC Transporter (ABCG2) using HepaRG (AID 2283465)
Method in brief: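 Gene expression of ABCG2 in HepaRG liver cells is quantified by qRT-PCR following 48 h exposure across an eight-point series topping at 100 uM. Values come from bidirectional fitting relative to DMSO vehicle.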

[17] = read-out: ATP-citrate lyase (ACLY), ACLY (gene 47); assay: LTEA_HepaRG_ACLY: Life Technologies and Expression Analysis (LTEA) Assay for ATP-citrate lyase (ACLY) using HepaRG (AID 2283466)
Method in brief: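 ACLY expression changes in human HepaRG liver cells are quantified by qRT-PCR after 48 h exposure to test chemicals (maximum 100 uM, half-log steps). Values are fitted in both directions relative to 0.5% DMSO vehicle.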

[18] = read-out: Cyclin D2 (CCND2), CCND2 (gene 894); assay: LTEA_HepaRG_CCND2: Life Technologies and Expression Analysis (LTEA) Assay for Cyclin D2 (CCND2) using HepaRG (AID 2283449);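 also: CCND2 transcript measured by TaqMan qRT-PCR and normalised to three housekeeping genes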
Method in brief: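 In this HepaRG study, an eight-point concentration series (max 100 uM, 0.5% DMSO) is applied for 48 h. CCND2 mRNA change is derived by qRT-PCR normalised to ACTB, GAPDH and POLR2A.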

[19] = read-out: growth arrest and DNA damage 45 (GADD45B), GADD45B (gene 4616); assay: LTEA_HepaRG_GADD45B: Life Technologies and Expression Analysis (LTEA) Assay for growth arrest and DNA damage 45 (GADD45B) using HepaRG (AID 2283461)
Method in brief: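 HepaRG, ~100,000 cells/well, 48 h plating; serum-free induction medium; cpd 100 uM top, half-log x8, 0.5% DMSO, duplicate, 48 h; lysis in RLT, RNA isolation, qRT-PCR; norm ACTB/GAPDH/POLR2A; bidirectional fit vs DMSO.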

Measured: AC50

Broad substrate specificity ATP-binding cassette transporter ABCG2 (Homo sapiens), sequence (Q9UNQ0 whole entry, looked up): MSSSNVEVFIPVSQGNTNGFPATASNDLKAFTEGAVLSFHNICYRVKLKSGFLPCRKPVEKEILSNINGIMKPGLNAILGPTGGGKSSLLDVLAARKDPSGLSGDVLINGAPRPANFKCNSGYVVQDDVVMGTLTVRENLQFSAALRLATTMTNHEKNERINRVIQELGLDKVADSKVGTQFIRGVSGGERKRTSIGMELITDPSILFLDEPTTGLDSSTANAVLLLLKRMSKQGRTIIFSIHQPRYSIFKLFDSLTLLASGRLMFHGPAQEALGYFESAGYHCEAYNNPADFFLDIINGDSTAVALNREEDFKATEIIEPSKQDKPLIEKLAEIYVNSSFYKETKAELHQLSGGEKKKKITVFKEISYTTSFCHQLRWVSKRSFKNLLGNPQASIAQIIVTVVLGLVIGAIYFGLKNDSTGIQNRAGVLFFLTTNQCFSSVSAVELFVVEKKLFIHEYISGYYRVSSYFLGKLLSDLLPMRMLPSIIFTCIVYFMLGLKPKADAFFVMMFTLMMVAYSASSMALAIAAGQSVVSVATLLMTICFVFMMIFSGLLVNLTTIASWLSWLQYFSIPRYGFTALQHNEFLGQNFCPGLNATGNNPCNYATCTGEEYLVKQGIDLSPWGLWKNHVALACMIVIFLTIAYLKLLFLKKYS
Fatty acid synthase (Homo sapiens), sequence (P49327 whole entry, looked up): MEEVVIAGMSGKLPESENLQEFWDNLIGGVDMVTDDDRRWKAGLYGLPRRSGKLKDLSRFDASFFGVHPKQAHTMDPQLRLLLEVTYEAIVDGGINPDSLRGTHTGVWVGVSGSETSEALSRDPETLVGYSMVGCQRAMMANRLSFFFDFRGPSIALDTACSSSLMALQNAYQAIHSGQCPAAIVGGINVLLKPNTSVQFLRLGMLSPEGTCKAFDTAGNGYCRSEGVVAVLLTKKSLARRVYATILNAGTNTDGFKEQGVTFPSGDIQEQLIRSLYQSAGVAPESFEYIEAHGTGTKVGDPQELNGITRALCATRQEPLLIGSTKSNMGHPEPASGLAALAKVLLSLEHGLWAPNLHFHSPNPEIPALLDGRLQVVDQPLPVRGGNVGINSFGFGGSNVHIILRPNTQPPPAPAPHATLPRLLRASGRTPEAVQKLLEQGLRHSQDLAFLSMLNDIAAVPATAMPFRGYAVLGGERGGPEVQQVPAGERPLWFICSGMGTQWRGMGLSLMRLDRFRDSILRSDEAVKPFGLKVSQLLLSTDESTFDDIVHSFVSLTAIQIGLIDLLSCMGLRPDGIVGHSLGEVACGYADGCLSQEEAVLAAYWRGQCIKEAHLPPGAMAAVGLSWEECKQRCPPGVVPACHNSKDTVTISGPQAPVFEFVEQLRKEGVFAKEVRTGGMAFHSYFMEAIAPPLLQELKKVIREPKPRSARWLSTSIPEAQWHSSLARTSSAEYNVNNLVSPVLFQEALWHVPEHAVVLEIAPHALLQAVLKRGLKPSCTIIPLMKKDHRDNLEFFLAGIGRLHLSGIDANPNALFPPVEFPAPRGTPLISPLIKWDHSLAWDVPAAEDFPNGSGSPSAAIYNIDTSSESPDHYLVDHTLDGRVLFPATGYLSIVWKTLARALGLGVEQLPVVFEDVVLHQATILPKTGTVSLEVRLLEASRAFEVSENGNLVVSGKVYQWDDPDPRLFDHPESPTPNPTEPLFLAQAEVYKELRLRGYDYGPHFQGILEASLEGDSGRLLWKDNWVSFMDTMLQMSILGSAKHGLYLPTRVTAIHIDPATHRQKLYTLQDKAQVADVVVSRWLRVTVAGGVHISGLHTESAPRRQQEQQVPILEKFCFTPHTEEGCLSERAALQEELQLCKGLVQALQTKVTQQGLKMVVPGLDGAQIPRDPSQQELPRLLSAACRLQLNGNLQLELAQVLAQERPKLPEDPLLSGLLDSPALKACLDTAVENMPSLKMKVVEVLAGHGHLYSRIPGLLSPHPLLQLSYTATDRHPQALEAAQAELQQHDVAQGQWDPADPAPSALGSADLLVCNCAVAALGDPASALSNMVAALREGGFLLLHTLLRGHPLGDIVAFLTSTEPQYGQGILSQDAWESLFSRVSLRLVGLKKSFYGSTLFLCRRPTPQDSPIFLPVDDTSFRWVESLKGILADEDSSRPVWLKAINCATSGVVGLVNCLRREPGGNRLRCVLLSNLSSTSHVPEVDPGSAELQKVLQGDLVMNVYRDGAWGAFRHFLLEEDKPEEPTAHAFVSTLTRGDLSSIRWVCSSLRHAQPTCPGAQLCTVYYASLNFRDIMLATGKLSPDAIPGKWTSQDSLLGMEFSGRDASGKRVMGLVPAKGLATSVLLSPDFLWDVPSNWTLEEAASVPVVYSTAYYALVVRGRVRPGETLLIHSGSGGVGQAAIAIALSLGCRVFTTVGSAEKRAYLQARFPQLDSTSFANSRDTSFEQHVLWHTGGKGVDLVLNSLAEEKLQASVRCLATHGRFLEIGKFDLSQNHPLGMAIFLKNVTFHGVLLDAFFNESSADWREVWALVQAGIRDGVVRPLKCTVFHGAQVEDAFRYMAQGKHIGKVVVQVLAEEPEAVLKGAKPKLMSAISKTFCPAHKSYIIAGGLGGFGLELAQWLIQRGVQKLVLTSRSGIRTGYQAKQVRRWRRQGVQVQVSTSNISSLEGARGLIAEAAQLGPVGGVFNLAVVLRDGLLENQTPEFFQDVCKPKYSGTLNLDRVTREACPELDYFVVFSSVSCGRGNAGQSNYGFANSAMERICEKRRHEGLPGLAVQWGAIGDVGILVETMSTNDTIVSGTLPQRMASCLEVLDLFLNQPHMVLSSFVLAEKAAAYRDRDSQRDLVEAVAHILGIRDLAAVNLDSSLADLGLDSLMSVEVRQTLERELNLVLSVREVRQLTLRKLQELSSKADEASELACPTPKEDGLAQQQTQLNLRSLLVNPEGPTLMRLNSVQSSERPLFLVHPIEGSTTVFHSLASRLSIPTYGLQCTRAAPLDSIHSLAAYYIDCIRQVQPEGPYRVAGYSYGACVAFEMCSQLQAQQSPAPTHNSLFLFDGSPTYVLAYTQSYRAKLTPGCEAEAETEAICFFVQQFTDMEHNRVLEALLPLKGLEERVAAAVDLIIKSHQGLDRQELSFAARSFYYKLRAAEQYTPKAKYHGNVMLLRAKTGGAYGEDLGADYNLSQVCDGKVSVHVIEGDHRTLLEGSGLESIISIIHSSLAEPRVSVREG

CN1COCN(Cc2cnc(Cl)s2)C1=N[N+](=O)[O-]
not listed: [18] | [19]
inactive: all other assays above

CC1(C(=O)Nc2ccc(O)c(Cl)c2Cl)CCCCC1
active: [7] 67.2 µM
not listed: [2]
inactive: all other assays above

C#CCC1=C(C)C(OC(=O)C2C(C=C(C)C)C2(C)C)CC1=O (stereo not drawn)
active: [7] 49.8 µM | [15] 19.6 µM | [16] 9.87 µM
not listed: [19]
inactive: all other assays above

CCOP(=S)(OCC)Oc1cc(C)nc(C(C)C)n1
active: [7] 33 µM
not listed: [18] | [19]
inactive: all other assays above

CN(C)NC(=O)CCC(=O)O
not listed: [19]
inactive: all other assays above

CCC(=NOC/C=C/Cl)C1=C(O)CC(C2CCOCC2)CC1=O (stereo not drawn)
active: [4] 0.414 µM | [7] 50 µM
not listed: [18] | [19]
inactive: all other assays above

CNC(=O)Oc1cccc2c1OC(C)(C)O2
not listed: [18]
inactive: all other assays above
